Bioassay records: PubChem BioAssay, several laboratories
Compounds with a hit are over-represented: about 3.5% of the library has one in this group of screens.
UHRF1 MBD2 ctr – blocks human UHRF1 binding to methylated DNA. Q96T88. UHRF1 binding to methylated oligo, TR-FRET. inhibition, % at 4.4 µM. 370,000 compounds, 0.75% hits; in the data active = inhibition above about 21%;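 also: UHRF1 SRA domain binding a hemimethylated CpG hairpin DNA probe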
PG9 Ab binder – PG9 antibody binding by small molecule. inhibition, % at 6.7 µM. TR-FRET gp120-PG9 antibody binding. 360,000 compounds, 0.43% hits; in the data active = inhibition above about 8.5%
rCAG RNA binder – binds r(CAG) RNA repeats; 370,000 compounds, 1.3% hits; inhibition, % at 3 µM; AID 651821; r(CAG) RNA repeat, TO-PRO-1 dye displacement fluorescence;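 active = inhibition above the plate cutoff, the mean of all test compounds on that plate plus 3 SD, cut at about 35% in these data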;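 also: higher means more dye released from RNA so lower well fluorescence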
MBD2 DNA inh – MBD2-methylated oligo binding inhibition; TR-FRET, MBD2 binding to methylated oligonucleotide; inhibition, % at 4.4 µM; Q9UBB5; 370,000 compounds, 0.31% hits; in the data active = inhibition above about 13%
LEDGF integ inh – blocks HIV-1 LEDGF/p75-dependent DNA integration. inhibition, % at 3.7 µM. AID 743269. TR-FRET IN-LEDGF/p75 DNA integration, Eu/Cy5. 370,000 compounds, 0.64% hits;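 active = inhibition above the screen-wide mean plus 3 SD, cut at about 13% in these data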;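 also: signal is the Cy5 over europium emission ratio at 671 and 618 nm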
DNMT1 inh – DNMT1 (human) enzyme inhibition; P26358; DNMT1 molecular beacon, Hinp1I cleavage, fluorescence; inhibition (reported as % activation of signal), % at 10 µM; 360,000 compounds, 0.83% hits; AID 588458; in the data active = inhibition above about 50%
DNMT1 confirm – confirmation of human DNMT1 inhibitors | shares compounds with DNMT1 inh | DNMT1 molecular beacon HinP1I cleavage, fluorescence | inhibition, % at 10 µM | 2,300 compounds, 8% hits | AID 602385;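 active = average inhibition of at least 30% in the single-concentration confirmation test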
Beacon interf – shows spectral interference in the DNMT1 beacon assay | shares compounds with DNMT1 inh | DNMT1 molecular beacon spectral interference counterscreen, fluorescence 485/520 | activation (fluorescence interference), % at 10 µM | 2,300 compounds, 1% hits;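 active = activation of at least 30% at 10 µM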;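 also: DNMT1 catalytic domain with a HinP1I cleavage step and a FAM/dabcyl DNA beacon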
A number is an active result; 0 = inactive; - = no result shown.

SMILES	UHRF1 MBD2 ctr	PG9 Ab binder	rCAG RNA binder	MBD2 DNA inh	LEDGF integ inh	DNMT1 inh	DNMT1 confirm	Beacon interf
COCC(=O)NCc1ccc2c(c1)cc(C)n2C	0	0	0	0	0	0	-	-
S=c1[nH]nc(-c2ccncc2)n1/N=C/c1cn(-c2ccccc2)nc1-c1ccc(Cl)cc1	0	0	0	0	0	75	0	0
COc1ccc(CN2C(=O)Cc3c2nc(N)c2c(N)nc(N4CCOCC4)c(C#N)c32)cc1	0	0	0	0	0	0	-	-
Cc1ccc(C(=O)C2=C(O)C(=O)N(Cc3cccnc3)C2c2ccc(N(C)C)cc2)o1 (stereo not given)	0	0	0	0	0	0	-	-
O=C(NC(=S)Nc1cc(S(=O)(=O)N2CCOCC2)ccc1N1CCOCC1)c1ccco1	0	0	0	0	0	60	0	0
Cc1nc(NS(=O)(=O)c2ccccc2)sc1C(=O)NNS(=O)(=O)c1ccccc1	0	0	0	0	0	0	-	-
COc1ccc(C2C(C(=O)NCCN(C)C)c3cc(OC)c(OC)cc3C(=O)N2C)cc1OC (stereo not given)	0	0	0	0	0	0	-	-
C=CCn1c(Cc2ccccc2)n[nH]c1=S	0	0	0	0	0	0	-	-
Cc1sc2ncnc(NC(C)C(=O)O)c2c1C (stereo not given)	0	0	0	0	0	55	0	0
C=CCN1C(=O)/C(=C2/Sc3ccccc3N2CCCS(=O)(=O)O)SC1=S	0	0	85	0	0	67	0	0
O=C(CCS(=O)(=O)c1ccc(Br)cc1)N1CCCCCC1	0	0	0	0	0	100	0	0
Cc1ccc(S(=O)(=O)N2[C@@H](CO)CO[C@H]2CC(=O)c2ccc(F)cc2)cc1	0	0	0	0	0	-	-	-
COc1ccc(C2CC(c3ccccc3C(F)(F)F)=NN2c2ccc(S(N)(=O)=O)cc2)cc1 (stereo not given)	0	0	0	0	0	65	0	0
CCCN(CC(=O)Nc1ccccc1C)C(=O)/C=C/c1ccc(OC)c(OC)c1	0	0	0	0	0	0	-	-
CCOc1ccc2ccccc2c1/C=N/NC(=O)CNC(=O)c1ccccc1F	0	0	0	0	0	0	-	-
Cc1ccc(F)cc1CNC(=O)C1CCC(=O)N(CCCN2CCCC2=O)C1 (stereo not given)	0	0	0	0	0	0	-	-
O=C(Nc1cccc(S(=O)(=O)N2CCCC2)c1)c1ccc2c(c1)OCO2	0	0	0	0	0	95	0	0
C#CCN(CC=C)C(=O)C1CCC(=O)N(CCCc2ccccc2)C1 (stereo not given)	0	0	0	0	0	0	-	-
COC(=O)CSc1nnc(-c2ccc(NS(=O)(=O)c3ccc(C)c(C)c3)cc2)o1	0	-	0	0	0	-	-	-
O=C(CSc1nnc(-c2ccccc2)n1-c1ccc(Cl)cc1)NNC(=S)Nc1ccccc1	0	0	0	0	0	0	-	-
CCOc1cc(/C=C/C(=O)OCC(=O)N(CC)C2CCS(=O)(=O)C2)cc(Cl)c1OC (stereo not given)	0	0	0	0	0	0	-	-
O=C(Nc1cc(C(F)(F)F)ccc1N1CCOCC1)c1cnccn1	0	0	0	0	0	0	-	-
O=C(CCCCCn1c(=S)[nH]c2cc3c(cc2c1=O)OCO3)N1CCN(c2ccccc2)CC1	0	0	0	0	0	65.7	0	0
COc1ccc(O)c(/C=N/NC(=O)c2c(C)nnn2-c2nonc2N)c1	0	0	0	0	0	96	0	0
O=C(CNC(=O)c1ccco1)NCC(=O)OCc1ccc(Cl)cc1Cl	0	0	0	0	0	66	0	0
SMILES	UHRF1 MBD2 ctr	PG9 Ab binder	rCAG RNA binder	MBD2 DNA inh	LEDGF integ inh	DNMT1 inh	DNMT1 confirm	Beacon interf
COc1ccc(NC(=O)CCn2c(=S)[nH]c3ccccc3c2=O)cc1Cl	0	0	0	0	0	54	0	0
CSCC[C@H](NS(=O)(=O)c1ccc(C(C)=O)cc1)c1nnc2ccccn12	0	0	0	0	0	55	0	0
Cc1cccc(-c2nsc(SCC(=O)Nc3ccc4c(c3)OCO4)n2)c1	0	0	0	0	0	0	-	-
CNc1c(NS(=O)(=O)c2ccc(Cl)s2)c(=O)oc2ccccc12	0	0	0	0	0	0	-	-
COC(=O)C1=C(C)N(Cc2ccccc2C(F)(F)F)C(=NCc2ccccc2)NC1c1cccc(F)c1 (stereo not given)	0	0	0	0	0	-	-	-
CCOC(=O)c1sc(N(Cc2ccccc2)C(=O)CCl)nc1C	0	0	0	0	0	0	-	-
Cc1ccc(-c2cc(C(=O)NCc3ccco3)c3ccccc3n2)o1	0	0	0	0	15.4	91.9	0	0
COc1ccc(/C=N/N=C2/NC(=O)C(CC(=O)O)S2)cc1OCc1ccc(Cl)cc1 (stereo not given)	0	0	0	0	0	0	-	-
O=C(CCc1nc2ccccc2c(=O)[nH]1)Nc1nnc(SCc2ccc(F)cc2)s1	0	0	0	0	0	63.5	0	77.0
CCCn1c(SCc2nc3sc(C)c(C)c3c(=O)[nH]2)nc2ccccc2c1=O	0	0	0	0	0	54	0	0
O=C(Nc1ccc2nc(-c3ccco3)c(-c3ccco3)nc2c1)N1CCN(c2ccccn2)CC1	0	0	44	0	24	93	0	0
O=C1Nc2ccc3c(c2C1=Cc1cc2c(cc1Br)OCO2)OCO3	0	0	0	0	0	67	0	0
CCOC(=O)[C@]12CCC=C1N(Cc1ccccc1)C(=O)[C@H](CC(=O)NCc1cccs1)C2	0	0	0	0	0	-	-	-
CC(=O)Nc1ccc(NC(=O)CSc2ccc(-c3ccc(-n4ccnc4)cc3)nn2)cc1	0	0	0	0	0	0	-	-
CCCCCCSc1ccc([C@H]2N[C@@](Cc3ccccc3)(C(=O)OC)[C@H]3C(=O)N(CC)C(=O)[C@@H]23)cc1	0	0	0	0	0	0	-	-
Cc1ccsc1S(=O)(=O)n1c(CN2CCOCC2)nc2ccccc21	0	-	0	0	0	-	-	-
CC1=NOC(=O)/C1=C\c1ccc(-c2ccc(Cl)c(C(=O)O)c2)o1	28	0	0	0	0	82	0	0
CC1(C(=O)Nc2ccc3nc[nH]c3c2)CCN1C(=O)C1(c2ccccc2)CC1 (stereo not given)	0	0	0	0	0	101	0	0
Cc1ccc(CNC(=O)c2nnn(CC(=O)Nc3cc(C)cc(C)c3)c2N)cc1	0	0	0	0	0	56.2	0	0
COC(=O)C1CN(Cc2ccc(F)cc2)CCS(=O)(=O)N1Cc1ccc(C)cc1 (stereo not given)	0	-	0	0	0	-	-	-
C#Cc1ccc([C@@H]2C=C(C(=O)O)O[C@H](OCC)[C@H]2CCCO)cc1	0	0	0	0	0	52	0	0
COC(=O)CN1C(=O)[C@H]2[C@@H](c3ccc(C)o3)N3C(=O)CN(CCO)C(=O)[C@@]3(C)[C@H]2C1=O	0	0	0	0	0	103	0	0
CC(C)(C)C(=O)OC12CCCN(C1)/C(=C/c1ccc(C#N)cc1)C2 (stereo not given)	0	-	0	0	0	-	-	-
